Experimental data from PubChem BioAssay (NCATS).
Results filed as inconclusive are left out. Activity calls are given as the source filed them. Unless noted, the call rests on the fitted dose curve; in most records, active means well fitted curve in the direction sought with a large enough effect; inconclusive means small, poorly fitted or top-dose-only effect, or another doubt; inactive means no such curve, though single readings can be large; an effect the other way counts as inactive or inconclusive.

Experiments:
[1] = qHTS assay to identify small molecule inhibitors of chordoma cells - UCH-2 (AID 1259356); further: series mostly up to about 46 µM
[2] = P-glycoprotein substrates identified in KB-8-5-11 adenocarcinoma cell line, qHTS therapeutic library screen (AID 1346987); further: series mostly up to about 44 µM; nearly all actives have a fitted effect of over 65% in size
How it was run: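 Human cervical adenocarcinoma KB-8-5-11 cells, selected in colchicine to over-express P-gp and assayed without it, were exposed for 72 h to titrated compounds. An ATP-based luminescent viability signal gave AC50.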

[3] = molecular target: Atrial natriuretic peptide receptor 1 (Homo sapiens) (UniProt P16066); experiment: Natriuretic polypeptide receptor (hNpr1) antagonism - Pilot screen (AID 1347049; calls by dose curve;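 further: HEK293 cells with hNpr1 and GloSensor cGMP luciferase stimulated by 0.1 nM hNppA; agonist-evoked cGMP luminescence read 20 min after hNppA addition; series mostly up to about 58 µM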)
Atrial natriuretic peptide receptor 1 (Homo sapiens), sequence (P16066 whole entry, looked up): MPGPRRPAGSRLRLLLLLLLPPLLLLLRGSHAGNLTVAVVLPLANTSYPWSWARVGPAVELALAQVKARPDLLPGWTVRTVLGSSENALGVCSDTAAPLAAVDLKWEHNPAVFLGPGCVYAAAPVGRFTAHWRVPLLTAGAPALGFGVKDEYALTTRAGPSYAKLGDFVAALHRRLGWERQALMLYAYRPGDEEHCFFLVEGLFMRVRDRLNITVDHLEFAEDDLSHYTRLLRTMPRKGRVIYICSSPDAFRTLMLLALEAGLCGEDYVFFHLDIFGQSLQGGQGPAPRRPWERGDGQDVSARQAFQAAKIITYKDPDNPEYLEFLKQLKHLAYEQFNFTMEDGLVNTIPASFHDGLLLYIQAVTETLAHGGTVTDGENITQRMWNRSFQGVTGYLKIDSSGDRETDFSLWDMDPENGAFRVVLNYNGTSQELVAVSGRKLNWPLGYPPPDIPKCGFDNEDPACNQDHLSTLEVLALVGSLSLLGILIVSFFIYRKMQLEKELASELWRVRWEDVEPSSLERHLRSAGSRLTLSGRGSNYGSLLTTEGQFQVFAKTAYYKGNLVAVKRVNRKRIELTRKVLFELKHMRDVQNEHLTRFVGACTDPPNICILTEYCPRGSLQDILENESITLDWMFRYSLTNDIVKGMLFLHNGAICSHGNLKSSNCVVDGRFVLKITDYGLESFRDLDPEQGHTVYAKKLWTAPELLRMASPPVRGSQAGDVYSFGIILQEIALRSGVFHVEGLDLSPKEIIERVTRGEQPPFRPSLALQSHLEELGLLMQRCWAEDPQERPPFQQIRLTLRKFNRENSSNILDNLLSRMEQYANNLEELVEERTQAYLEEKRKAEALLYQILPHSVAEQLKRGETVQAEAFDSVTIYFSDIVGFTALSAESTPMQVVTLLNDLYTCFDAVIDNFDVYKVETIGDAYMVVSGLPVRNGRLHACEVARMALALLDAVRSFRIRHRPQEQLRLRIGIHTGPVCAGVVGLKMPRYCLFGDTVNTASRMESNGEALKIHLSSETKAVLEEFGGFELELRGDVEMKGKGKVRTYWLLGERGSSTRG
How it was run: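 Receptor antagonism read as cGMP-dependent luminescence in hNpr1/pGS-40F HEK293 cells: pre-read after 30 min compound exposure, post-read 20 min after hNppA agonist at 0.1 nM final, all at room temperature, protected from light; A-71915 titration as control.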

[4] = molecular target: Atrial natriuretic peptide receptor 2 (Homo sapiens) (UniProt P20594); experiment: Natriuretic polypeptide receptor (hNpr2) antagonism - Pilot subtype selectivity assay (AID 1347050; calls by dose curve)
Atrial natriuretic peptide receptor 2 (Homo sapiens), sequence (P20594 whole entry, looked up): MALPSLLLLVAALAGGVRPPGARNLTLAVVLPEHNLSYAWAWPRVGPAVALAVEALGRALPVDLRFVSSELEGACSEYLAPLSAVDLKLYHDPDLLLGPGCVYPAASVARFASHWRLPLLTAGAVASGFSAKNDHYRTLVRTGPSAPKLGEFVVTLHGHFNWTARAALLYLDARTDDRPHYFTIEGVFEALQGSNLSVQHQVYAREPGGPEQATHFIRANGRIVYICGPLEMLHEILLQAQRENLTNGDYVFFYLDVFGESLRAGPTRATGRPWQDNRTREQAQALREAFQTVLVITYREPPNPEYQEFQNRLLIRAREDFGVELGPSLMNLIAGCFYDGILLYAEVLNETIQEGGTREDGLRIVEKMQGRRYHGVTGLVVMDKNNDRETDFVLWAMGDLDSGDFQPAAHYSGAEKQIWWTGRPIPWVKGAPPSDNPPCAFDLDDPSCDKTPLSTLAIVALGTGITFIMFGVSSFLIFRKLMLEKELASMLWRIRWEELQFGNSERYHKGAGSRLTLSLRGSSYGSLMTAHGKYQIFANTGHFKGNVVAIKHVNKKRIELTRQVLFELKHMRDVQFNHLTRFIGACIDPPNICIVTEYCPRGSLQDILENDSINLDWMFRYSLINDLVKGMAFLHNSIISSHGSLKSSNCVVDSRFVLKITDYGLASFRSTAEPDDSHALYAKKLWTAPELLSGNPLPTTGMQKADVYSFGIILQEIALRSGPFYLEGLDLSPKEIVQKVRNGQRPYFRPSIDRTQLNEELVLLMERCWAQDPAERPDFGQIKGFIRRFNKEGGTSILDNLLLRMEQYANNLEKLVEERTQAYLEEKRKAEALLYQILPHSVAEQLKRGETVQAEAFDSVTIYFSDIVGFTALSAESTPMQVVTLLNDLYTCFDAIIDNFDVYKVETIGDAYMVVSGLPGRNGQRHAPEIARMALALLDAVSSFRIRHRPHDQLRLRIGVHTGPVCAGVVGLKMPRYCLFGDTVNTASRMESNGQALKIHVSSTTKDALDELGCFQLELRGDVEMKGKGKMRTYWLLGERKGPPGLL
How it was run: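 Antagonist mode: compounds (LOPAC1280, seven 1:5 dilutions) added 30 min before 1 nM hNppC stimulation of hNpr2-HEK293 cGMP-sensor cells; luminescence read before and 20 min after agonist at ambient temperature.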

[5] = molecular target: T1, Tyrosine-protein phosphatase non-receptor type substrate 1 (Homo sapiens) + Leukocyte surface antigen CD47 (Homo sapiens) (UniProt P78324+Q08722); experiment: CD47-SIRPalpha protein protein interaction - LANCE assay qHTS validation (AID 1347057; active means well fitted curve in the direction sought with a large enough effect in the signal ratio, with a control signal flat, not every such curve was filed as active; the % refers to the signal ratio; further: series mostly up to about 38 µM)
T1 sequence (P78324 whole entry, looked up, the tested form may be a part): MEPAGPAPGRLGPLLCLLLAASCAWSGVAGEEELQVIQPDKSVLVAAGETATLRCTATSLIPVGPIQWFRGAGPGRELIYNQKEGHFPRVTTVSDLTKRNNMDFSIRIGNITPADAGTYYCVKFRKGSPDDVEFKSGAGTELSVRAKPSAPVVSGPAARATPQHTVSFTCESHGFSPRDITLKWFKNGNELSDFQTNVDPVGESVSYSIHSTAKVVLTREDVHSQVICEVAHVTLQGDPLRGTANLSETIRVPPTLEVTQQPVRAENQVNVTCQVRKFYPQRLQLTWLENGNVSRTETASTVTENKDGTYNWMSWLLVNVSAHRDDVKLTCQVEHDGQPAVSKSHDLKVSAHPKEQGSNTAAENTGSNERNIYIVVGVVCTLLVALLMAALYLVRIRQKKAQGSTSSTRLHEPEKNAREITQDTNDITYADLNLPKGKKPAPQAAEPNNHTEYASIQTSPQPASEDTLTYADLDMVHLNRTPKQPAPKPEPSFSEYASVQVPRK
T1 sequence (Q08722 whole entry, looked up, the tested form may be a part): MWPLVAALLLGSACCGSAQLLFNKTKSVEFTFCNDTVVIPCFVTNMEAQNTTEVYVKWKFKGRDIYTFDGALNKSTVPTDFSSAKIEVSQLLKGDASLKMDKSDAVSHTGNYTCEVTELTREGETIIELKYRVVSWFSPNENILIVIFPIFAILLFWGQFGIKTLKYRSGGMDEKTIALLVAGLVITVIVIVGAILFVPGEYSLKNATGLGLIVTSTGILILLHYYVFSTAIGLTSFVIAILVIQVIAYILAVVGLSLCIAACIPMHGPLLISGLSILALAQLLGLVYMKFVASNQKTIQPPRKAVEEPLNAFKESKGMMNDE
How it was run: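 Inhibition of soluble CD47/SIRPalpha ectodomain association by titrated compounds, measured as 665/615 nm time-resolved FRET ratio after sequential 30 min room-temperature incubations.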

[6] = molecular target: T1, Tyrosine-protein phosphatase non-receptor type substrate 1 (Homo sapiens) + Leukocyte surface antigen CD47 (Homo sapiens); experiment: CD47-SIRPalpha protein protein interaction - HTRF assay qHTS validation (AID 1347058; active means well fitted curve in the direction sought with a large enough effect in the signal ratio, not every such curve was filed as active; the % refers to the signal ratio; further: series mostly up to about 38 µM)
How it was run: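 Soluble extracellular domains (6His-CD47, Avi-tag-biotinylated SIRPalpha) in PBS pH 7.4 with 0.05% IGEPAL CA-630. Compounds were preincubated 30 min at RT with CD47 and anti-His-Eu, then SIRPalpha and SAV-XL665 were added. TR-FRET 665/615 ratio.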

[7] = molecular target: T1, Tyrosine-protein phosphatase non-receptor type substrate 1 (Homo sapiens) + Leukocyte surface antigen CD47 (Homo sapiens); experiment: CD47-SIRPalpha protein protein interaction - Alpha assay qHTS validation (AID 1347059);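 further: bead proximity luminescence from CD47 binding SIRPalpha after compound preincubation with SIRPalpha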
How it was run: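 AlphaScreen signal between CD47-His (12.5 nM) and biotin-SIRPalpha (25 nM) soluble extracellular domains, bead-captured via Ni-NTA and streptavidin. Compounds, in 7-point titrations, met SIRPalpha 30 min before CD47; PBS pH 7.4 with 0.05% IGEPAL.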

[8] = molecular target: Parathyroid hormone/parathyroid hormone-related peptide receptor (Homo sapiens) (UniProt Q03431); experiment: qHTS for PTHR1 Agonists: Optimization Screen against the NCGC LOPAC library (AID 1347079);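 further: GloSensor cAMP luminescence in HEK-293 GP2 cells expressing human PTHR1 with IBMX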
Parathyroid hormone/parathyroid hormone-related peptide receptor (Homo sapiens), sequence (Q03431 whole entry, looked up): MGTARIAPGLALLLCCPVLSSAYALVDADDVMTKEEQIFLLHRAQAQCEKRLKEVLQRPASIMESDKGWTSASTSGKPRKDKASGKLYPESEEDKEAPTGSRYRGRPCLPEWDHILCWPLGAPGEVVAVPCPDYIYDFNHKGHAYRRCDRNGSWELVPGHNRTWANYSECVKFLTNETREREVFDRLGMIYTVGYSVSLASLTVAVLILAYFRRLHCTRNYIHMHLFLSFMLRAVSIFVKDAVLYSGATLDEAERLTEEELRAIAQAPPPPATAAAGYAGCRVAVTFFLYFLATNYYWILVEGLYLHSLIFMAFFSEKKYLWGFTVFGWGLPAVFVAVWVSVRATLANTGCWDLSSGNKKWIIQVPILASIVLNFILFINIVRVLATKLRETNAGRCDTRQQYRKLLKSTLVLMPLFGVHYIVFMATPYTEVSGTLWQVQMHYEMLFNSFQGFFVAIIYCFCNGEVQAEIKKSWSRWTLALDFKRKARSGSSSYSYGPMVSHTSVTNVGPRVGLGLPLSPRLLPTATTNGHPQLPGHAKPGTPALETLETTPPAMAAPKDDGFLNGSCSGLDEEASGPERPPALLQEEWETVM
How it was run: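 Signal increase flags agonism. GP2 cells, derived from HEK-293, express human PTHR1 and a GloSensor cAMP construct.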

[9] = qHTS for Inhibitors of the Functional Ribonucleoprotein Complex (vRNP) of Lassa (LASV) Arenavirus: LASV Primary Screen - GLuc reporter signal (AID 1347082; calls by dose curve; tested in HEK293 reporter line; further: series mostly up to about 57 µM; nearly all actives have a fitted effect of over 60% in size)
[10] = qHTS for Inhibitors of the Functional Ribonucleoprotein Complex (vRNP) of Lassa (LASV) Arenavirus: Viability assay - alamar blue signal for LASV Primary Screen (AID 1347083; calls by dose curve; tested in HEK293 reporter line; further: series mostly up to about 57 µM; nearly all actives have a fitted effect of over 80% in size)
[11] = qHTS for Inhibitors of the Functional Ribonucleoprotein Complex (vRNP) of Lymphocytic Choriomeningitis Arenaviruses (LCMV): Viability assay - alamar blue signal for LCMV Primary Screen (AID 1347085; calls by dose curve; tested in HEK293 reporter line; further: series mostly up to about 57 µM; nearly all actives have a fitted effect of over 80% in size)
[12] = qHTS assay to identify small molecule inhibitors of chordoma cells - UCH-1 (AID 1259355); further: nearly all actives have a fitted effect of over 55% in size
How it was run: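 800 cells/well, overnight attach; compounds pinned at 15 concs, then auranofin/camptothecin/doxorubicin/rubitecan/topotecan combo added; 48hr 37 C, 5% CO2; CellTiter-Glo, 30min RT, luminescence.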

[13] = NS1 protein of Zika virus - qHTS assay to identify small molecule inhibitors in human HEK 293 cells (AID 1347053); further: series mostly up to about 46 µM; nearly all actives have a fitted effect of over 55% in size
How it was run: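 Read-out is a two-antibody TR-FRET for ZIKV NS1, normalized between uninfected cells and infected cells. Compound added 1 h before MR766 infection at MOI 0.5; human HEK 293 cells incubated 24 h, 37 C.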

Measured: Potency

COc1ccc2c(c1OC)C(=O)O[C@H]2[C@@H]1c2cc3c(cc2CCN1C)OCO3
not listed: [12] | [13]
inactive: all other assays above

COC1CC(=C(c2cccs2)c2cccs2)C[N+](C)(C)C1 (stereo not drawn)
inactive: [12] | [1] | [2] | [9] | [10] | [11]

CN1C[C@H](C(=O)N[C@]2(C)O[C@@]3(O)[C@@H]4CCCN4C(=O)[C@H](Cc4ccccc4)N3C2=O)C=C2c3cccc4[nH]cc(c34)C[C@H]21
inactive: [1]

COP(=S)(OC)SCN1C(=O)c2ccccc2C1=O
inactive: [12] | [1] | [2] | [13] | [9] | [10] | [11]

O=C(N/N=C/c1ccc([N+](=O)[O-])o1)c1cc([N+](=O)[O-])cc([N+](=O)[O-])c1O
inactive: [12] | [1] | [2] | [13] | [9] | [10] | [11]

C[C@@H](N)[C@@H](O)c1ccccc1
inactive: [12] | [1] | [2] | [9] | [10] | [11]

NCCc1ccc(O)cc1
not listed: [12] | [13]
inactive: all other assays above

CN1CCC(O)(c2ccc(F)cc2)C(C(=O)c2ccc(F)cc2)C1 (stereo not drawn)
inactive: [12] | [1] | [2] | [9] | [10] | [11]

CC(=O)NC1CCSC1=O (stereo not drawn)
inactive: [12] | [1] | [2] | [13] | [9] | [10] | [11]

O=C1c2ccccc2C(=O)c2ccccc21
inactive: [12] | [1] | [2] | [9] | [10] | [11]

Cc1nnc2n1-c1ccc(Cl)cc1C(c1ccccc1)=NC2
inactive: [1]

COC(=O)[C@@H](N)CCCN/C(N)=N/[N+](=O)[O-]
inactive: [12] | [1] | [2] | [13] | [9] | [10] | [11]

Clc1cccc(SC2CCNCC2)n1
inactive: [12] | [1] | [13] | [9] | [10] | [11]

Oc1ccc(Cl)cc1
inactive: [12] | [1] | [2] | [9] | [10] | [11]

C#C[C@]1(O)CC[C@H]2[C@@H]3CCC4=CC(=O)CC[C@]4(C)[C@H]3CC[C@@]21C
inactive: [12] | [1] | [2] | [13] | [9] | [10] | [11]

NC(=O)CS(=O)C(c1ccccc1)c1ccccc1 (stereo not drawn)
inactive: [12] | [1] | [2] | [9] | [10] | [11]

O=C1OC(c2ccc(O)c(S(=O)(=O)O)c2)(c2ccc(O)c(S(=O)(=O)O)c2)c2c(Br)c(Br)c(Br)c(Br)c21
inactive: [12] | [1] | [2] | [13] | [9] | [10] | [11]
